ELG1 repair inh = qHTS screen for small molecules that inhibit ELG1-dependent DNA repair in human embryonic kidney (HEK293T) cells expressing luciferase-tagged ELG1. HEK293T ELG1-luciferase reporter, luminescence, 16 h; DNA damage induced by 5-fluorouridine. Potency, µM (series often up to 46.1 µM), without a hit: at the highest dose activity change, negative = inhibition, most hits filed as inhibitors. 330,000 compounds, 2.3% hits; note: nearly all actives have a fitted effect of over 55% in size
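In this reporter screen, reduction of luminescence relative to DMSO vehicle indicated activity. Compounds and 5-fluorouridine were added together to 2,000 cells per well, incubated for 16 hr at 37 °C, then developed with ONE-Glo.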
TDP1 cell CPT = qHTS for Inhibitors of human tyrosyl-DNA phosphodiesterase 1 (TDP1): qHTS in cells in presence of CPT | Potency, µM (series often up to 46.2 µM), inactives show at the top dose activity change, negative = growth inhibition, hits mostly inhibitors | chicken DT40 Tdp1-/-;hTDP1 cells + 20 nM CPT, ATP luminescence, 48 h | 420,000 compounds, 12% hits | AID 686979, 2013; note: nearly all actives have a fitted effect of over 55% in size
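Chicken DT40 Tdp1-/- cells complemented with human TDP1, 400 cells/well, exposed to compounds plus 20 nM camptothecin for at least 48 h at 37 C; viability read as ATP content by CellTiter-Glo luminescence.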
DT40 TDP1 no CPT = qHTS for Inhibitors of human tyrosyl-DNA phosphodiesterase 1 (TDP1): qHTS in cells in absence of CPT; DT40 Tdp1-/- hTDP1 cells, no CPT, ATP luminescence, 48 h; Potency, µM (doses to about 46.2 µM), for the others: at the highest dose activity change, negative = growth inhibition, hits mostly inhibitors; 420,000 compounds, 15% hits; AID 686978, 2013; note: nearly all actives have a fitted effect of over 55% in size
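A cellular qHTS used chicken DT40 cells lacking endogenous Tdp1 but carrying stably transfected human TDP1. Compounds were applied without camptothecin, and cell growth kinetics were judged by ATP-dependent luminescence after ≥48 hr.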
12-LOX inh = Primary qHTS assay for inhibitors of human arachidonate 12S-lipoxygenase (ALOX12): Round 2 | Polyunsaturated fatty acid lipoxygenase ALOX12 (Homo sapiens), P18054 | purified 12hLO, xylenol orange hydroperoxide absorbance | Potency, µM (highest dose often 108 µM), without a hit: at the top dose activity change, negative = inhibition, most hits filed as inhibitors | 580,000 compounds, 1.1% hits
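Hydroperoxide product was detected by ferrous iron/xylenol orange as the 573 to 405 nm absorbance ratio. Arachidonic acid at 40 uM (final) was turned over for 30 min at room temperature by 150 nM human 12hLO, pH 7.0 Hepes buffer, after 15 min compound preincubation.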
VP16 counter = VP16 counterscreen qHTS for inhibitors of ROR gamma transcriptional activity. 310,000 compounds, 3.5% hits. Potency, µM (top dose mostly 53.6 µM), for inactives: at the top dose activity, negative = inhibition, usual class: inhibitors. Drosophila S2 Gal4-VP16 UAS-luciferase, luminescence, 20 h;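 note: Gal4-VP16 expression switched on by copper sulfate through the metallothionein promoter; nearly all actives have a fitted effect of over 50% in size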
RORgamma inh = qHTS for inhibitors of ROR gamma transcriptional activity | Drosophila S2 Gal4-RORgamma UAS-luciferase reporter, 20 h | Potency, µM (highest dose often 53.6 µM), inactives show top-dose activity change, negative = inhibition, most hits filed as inhibitors | 310,000 compounds, 5.4% hits | Nuclear receptor ROR-gamma (Mus musculus), P51450; note: nearly all actives have a fitted effect of over 60% in size
Target sequence (P51450 whole entry, looked up, the tested form may be a part): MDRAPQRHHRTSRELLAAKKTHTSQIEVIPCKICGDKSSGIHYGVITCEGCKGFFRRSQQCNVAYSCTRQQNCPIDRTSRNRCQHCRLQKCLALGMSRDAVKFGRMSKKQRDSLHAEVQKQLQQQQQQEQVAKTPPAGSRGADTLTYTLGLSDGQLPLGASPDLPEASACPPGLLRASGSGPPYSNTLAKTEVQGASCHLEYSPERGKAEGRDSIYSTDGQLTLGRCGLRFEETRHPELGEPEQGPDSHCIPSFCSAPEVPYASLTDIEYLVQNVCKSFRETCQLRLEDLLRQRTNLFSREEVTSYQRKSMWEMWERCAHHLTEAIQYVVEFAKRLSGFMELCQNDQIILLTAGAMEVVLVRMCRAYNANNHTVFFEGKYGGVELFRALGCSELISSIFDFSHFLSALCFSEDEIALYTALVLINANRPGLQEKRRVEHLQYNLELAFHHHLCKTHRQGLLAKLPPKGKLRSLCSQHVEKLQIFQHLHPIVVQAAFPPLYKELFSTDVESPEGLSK
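Stable Schneider cell line, Gal4 DNA-binding domain fused to ROR gamma, UAS-luciferase. Cmpd 1 hr RT → CuSO4 700 uM final → 20 hr RT → luciferase reagent 10 min → luminescence.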
Active calls of the source: *; ? = inconclusive; . = no result given; [ ] = another dose, or the depositor's remark. This is a sample that favours compounds with a hit; in the whole collection about 15% have one here. Calls come from the whole dose curve; as a rule, active = well fitted curve in the direction sought with a large enough effect; inconclusive = small, poorly fitted or top-dose-only effect, or another doubt; inactive = no such curve, though single readings can be large; an effect the other way counts as inactive or inconclusive. % is set by controls: 0 for no effect and ±100 for the full control effect; potency is the fitted concentration of half-maximal effect.

SMILES | ELG1 repair inh | TDP1 cell CPT | DT40 TDP1 no CPT | 12-LOX inh | VP16 counter | RORgamma inh
Cc1ccc(F)cc1S(=O)(=O)N(C)CC1CCOCC1 | . | . | . | 14% | . | .
CC1CN(C(=O)CCC(=O)NCc2cccc(Cl)c2)c2ccccc2S1 (configuration not stated) | . | -25% | -28% | 0% | . | .
CC[C@@]1(O)C[C@H](O[C@H]2C[C@@H](N(C)C)[C@@H](O[C@H]3C[C@@H](O)[C@@H](O[C@H]4CCC(=O)[C@@H](C)O4)[C@@H](C)O3)[C@@H](C)O2)c2c(cc3c(c2O)C(=O)c2c(O)cccc2C3=O)[C@H]1C(=O)OC | . | . | . | . | 0.56µM* | 0.32µM*
O=C(Nc1cccc(-c2nc3ccccc3[nH]2)c1)c1ccco1 | ? | ? | ? | -5% | ? | 1%
NS(=O)(=O)c1ccc(F)c(C(=O)NCc2nc(C3CCCCC3)no2)c1 | . | . | . | 28% | . | .
CN(CC(=O)NC(C)(C)C)C(=O)c1cc2ccc(Br)cc2[nH]1 | . | . | . | -23% | . | .
Cc1ccc(C)c(Sc2ccc(NC(=O)/C=C/c3cccs3)cc2)c1 | . | . | . | -1% | . | .
CCCCn1c(=NC(C)=O)c(C#N)cc2c(=O)n3cccc(C)c3nc21 | . | -29% | 18µM* | -3% | . | .
COc1ccc(-c2noc(-c3cccs3)n2)cc1OC | ? | -2% | ? | 443% | 2% | -11%
COc1ccc(CC(=O)Nc2ccc(-c3cn4ccc(C)cc4n3)cc2)cc1 | ? | 5.8µM* | 5.2µM* | 0% | ? | ?
C=CCC1(CC=C)CCCN1C(=O)C1CCC(=O)N(Cc2ccc(Cl)cc2)C1 (configuration not stated) | . | 10µM* | 8.2µM* | ? | . | .
CCc1nc2ccc(C(=O)NCc3cccs3)cn2c1N(CC)CCOC | . | ? | ? | 1% | . | .
CC1(C)N=C(N)N=C(N)N1c1ccc(OCC(=O)N2CCOCC2)c(Cl)c1 | . | 0.41µM* | 0.37µM* | -25% | . | .
Cc1csc(/C(=N\O)c2csc(C)n2)n1 | -1% | -24% | ? | 8% | 4.5µM* | 2.8µM*
CCc1ccc(-n2c(=O)c3c4c(sc3n(CC(=O)NCCCOC)c2=O)CCCC4)cc1 | . | ? | ? | -15% | . | .
Cc1ccc(C(=O)NC2CCN(C(=O)N3CC4CC(C3)[C@H]3CCCC(=O)N3C4)CC2)cc1 (some centres not stated) | . | . | . | 17% | . | .
COc1cc(CNC(=O)C2CCCCN2S(=O)(=O)c2ccc(F)cc2)cc(OC)c1OC (configuration not stated) | . | ? | 12µM* | 1% | . | .
Cc1cc(C)c(/C=C/c2onc(C)c2S(=O)(=O)N2CCC(C(=O)NCC(C)c3ccccc3)CC2)c(C)c1 (configuration not stated) | . | 23µM* | 15µM* | -19% | . | .
O=C(CSc1nncn1CCc1cccs1)Nc1ccccc1 | . | . | . | -15% | . | .
N/C(=N/OC(=O)c1cccc([N+](=O)[O-])c1)c1cccc([N+](=O)[O-])c1 | ? | -23% | -27% | 0% | -10% | 6%
c1cc(-c2cccs2)nc(-c2cccs2)c1 | ? | 19% | -12% | -1% | -3% | 0%
COc1ccc(C2c3cc(OC)c(OC)cc3CCN2S(C)(=O)=O)cc1OC (configuration not stated) | ? | 16µM* | 21µM* | -7% | 4% | -29%
Cc1cccc(N/N=C(\C#N)S(=O)(=O)C(C)(C)C)c1 | ? | 4% | ? | ? | -9% | 25%
O=C1CCc2cc(OCCCCc3nnnn3C3CCCCC3)ccc2N1 | 0% | ? | 16µM* | 4% | ? | ?
Cc1ccc(CNC(=O)C2CCC(CNS(=O)(=O)c3cccc4cccnc34)CC2)cc1 (configuration not stated) | 10% | -25% | -13% | -26% | 1% | 0%
SMILES | ELG1 repair inh | TDP1 cell CPT | DT40 TDP1 no CPT | 12-LOX inh | VP16 counter | RORgamma inh
COc1cc2ccccc2cc1C(=O)N(CCN(C)C)c1nc2c(OC)ccc(OC)c2s1 | -10% | ? | ? | ? | ? | ?
Cc1cc(N2CCCCS2(=O)=O)cc(C)c1S(=O)(=O)N(C)CCc1ccncc1 | . | . | . | 9% | . | .
Cn1c(O)c(N=NC(=N)N)c2ccccc21 | 3% | -1% | 2% | -19% | -5% | -20%
CCCCc1nnc(NC(=O)C2CCN(c3ncnc4sc(C)c(C)c34)CC2)s1 | -24% | ? | ? | -22% | . | .
CC(=O)NC(c1cccc([N+](=O)[O-])c1)c1ccc2cccnc2c1O (configuration not stated) | ? | 2.6µM* | 1µM* | 11% | 2µM* | 1.4µM*
CSc1ccc(CCNC(=O)CN2C(=O)COc3ccc(S(=O)(=O)N4CCCC4)cc32)cc1 | . | 23µM* | ? | -12% | . | .
CCOC(=O)N(C)Cc1cn([C@@H]2CN[C@H](C(=O)N(CC)CC)C2)nn1 | . | . | . | 48% | . | .
COc1ccccc1C(=O)Nc1ccccc1C(=O)NC1CCCCC1 | -6% | ? | ? | 19% | -1% | 5%
O=C(N/N=C/c1ccncc1)c1ccccc1[N+](=O)[O-] | 9% | 5% | -10% | -3% | 2% | -18%
CCn1c(=O)c(CCC(=O)NCC2CCCO2)c(C)c2c(C)nn(-c3ccccc3)c21 (configuration not stated) | -24% | 16µM* | ? | -20% | 4% | 18%
CCOc1ccc(Nc2oc(COc3ccccc3F)nc2C#N)cc1 | . | . | . | 6% | . | .
CC(=O)NCC1CCCN(Cc2cn(-c3ccccc3F)nc2-c2cc(C)sc2C)C1 (configuration not stated) | -9% | ? | -23% | -9% | -5% | -18%
O=C(N/N=C/c1cc2c(cc1Br)OCO2)c1c[nH]c2ccccc12 | -2% | ? | 21µM* | -4% | 1% | ?
Cc1nc(-c2cccs2)c(CC(=O)N2CCc3ccccc3C2)s1 | . | . | . | 8.9µM* | . | .
COc1ccccc1C(=O)COC(=O)c1cc(S(N)(=O)=O)ccc1F | . | . | . | 2% | . | .
Cc1ccc(CNC(=O)CSc2nc(N3CCCCC3)nc(N3CCCCC3)n2)cc1 | 1% | 21µM* | 23µM* | ? | 7%[0.365 µM] | ?
O=C(N[C@@H]1CN(Cc2ccc(F)cc2F)C[C@H]1CO)c1ccccc1 | . | . | . | 28µM* | . | .
COCc1nc2ccccc2n1Cc1cccc(C)c1 | 15% | ? | ? | ? | 2% | 13µM*
Cc1ccc2[nH]c(-c3ccccc3)c(C)c2c1 | . | . | . | -24% | . | .
CCCCCCCCCCCC(=O)N/N=C/c1ccc(C(C)(C)C)cc1 | . | . | . | -1% | . | .
Nc1nc(Cl)nc2ccc(Br)cc12 | ? | ? | 12µM* | -3% | -7% | -2%
O=C(c1ccc2c(c1)OCO2)N1CCN(c2cccc(C(F)(F)F)c2)CC1 | ? | 18µM* | 21µM* | -8% | 1% | 1%
CC(=O)Nc1cccc(NC(=O)C2(c3cccs3)CCOCC2)c1 | . | -1% | -7% | -14% | . | .
O=C(Nc1ccc(Br)cc1)c1cccc(S(=O)(=O)Nc2ccc(Br)cc2)c1 | . | . | . | . | 7.9µM* | ?

Screening results (PubChem)
